# Screening results (PubChem BioAssay)
# Compounds with a hit are over-represented: about 0.85% of the library has one in this group of screens.
# GAA inh: alpha-glucosidase (human) inhibition. P10253. purified human GAA, 4-MU-alpha-glucoside fluorescence. Potency, µM (titrated, usually from 76.9 µM), without a hit: at the top dose activity change, negative = inhibition, actives largely listed as inhibitors. actives 0.005% (n = 200,000);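 further: potency means the concentration at half of the fitted maximal effect; plate controls were uninhibited enzyme wells for no effect and no-enzyme background for full effect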
#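 Enzyme (4 nM final) mixed with compound (up to 77 uM), then 4-MU-alpha-D-pyranoside (400 uM final) added; 20 min at room temperature, pH 5.0. Reaction stopped at pH 10, fluorescence read, AC50 derived by Hill fit.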
# B2AR arrestin: recruits beta-arrestin to the human beta2-adrenergic receptor | AID 492947 | P07550 | Potency, µM (top dose mostly 46.1 µM), inactives show at the highest dose activation, hits mostly activators | actives 0.02% (n = 330,000) | beta-arrestin recruitment to beta2AR, cell-based reporter;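 further: potency means the concentration at half of the fitted maximal effect; 0% = DMSO controls and full agonism = EC100 isoproterenol or metaproterenol; nearly all actives have a fitted effect of over 65% in size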
# Target sequence (P07550 whole entry, looked up): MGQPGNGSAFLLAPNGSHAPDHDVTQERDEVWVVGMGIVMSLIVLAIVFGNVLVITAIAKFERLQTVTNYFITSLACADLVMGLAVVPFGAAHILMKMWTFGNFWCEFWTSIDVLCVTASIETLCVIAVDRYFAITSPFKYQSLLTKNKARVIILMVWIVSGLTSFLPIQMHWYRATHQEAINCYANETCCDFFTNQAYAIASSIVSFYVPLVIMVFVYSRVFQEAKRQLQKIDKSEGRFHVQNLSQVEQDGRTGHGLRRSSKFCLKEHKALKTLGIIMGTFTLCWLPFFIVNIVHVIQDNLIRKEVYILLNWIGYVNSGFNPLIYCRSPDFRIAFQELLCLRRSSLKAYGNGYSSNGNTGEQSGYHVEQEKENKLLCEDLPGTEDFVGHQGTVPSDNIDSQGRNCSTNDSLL
# GAA spleen mod: inhibitors or activators of human alpha-glucosidase in spleen homogenate. P10253. human spleen homogenate, 4-MU-alpha-glucoside fluorescence. Potency, µM (top dose mostly 79.9 µM), for the others: at the top dose activity change, negative = inhibition, actives largely listed as inhibitors. actives 0.006% (n = 240,000). AID 2112;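 further: potency means the concentration at half of the fitted maximal effect; 0% = enzyme with vehicle and -100% = no enzyme basal signal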
#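 AC50 values come from Hill-equation fits of concentration-response data, normalized to no-enzyme and full-activity controls. Enzyme source: 1 ug human spleen homogenate; 1 mM fluorogenic 4-MU glucoside, pH 5.0 citrate buffer, 37 C, 40 min.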
# GAA glycogen mod: inhibitors or activators of human alpha-glucosidase glycogen cleavage; actives 0.38% (n = 300,000); P10253; Potency, µM (highest dose often 76.4 µM), for the others: top-dose activity change, negative = inhibition, most hits filed as inhibitors; recombinant GAA, glycogen substrate, Amplex Red glucose oxidase fluorescence;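 further: potency means the concentration at half of the fitted maximal effect; 0% = full enzyme reaction and -100% = no-enzyme basal signal; the screen sought inhibitors and activators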
#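 Natural-substrate format: glycogen cleavage by 4 nM human enzyme, glucose read by Amplex Red coupling (Ex 573, Em 610 nm). Normalized to enzyme and no-enzyme controls.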
# FBPA coupling cs: coupling enzyme interference in Giardia aldolase counter-screen; actives 0.67% (n = 290,000); coupling enzyme system counterscreen, AmpLite Red fluorescence; AID 2472; activity change, negative = inhibition, % at 58.2 µM, hits read low; in the data active means activity change below about -30%
#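 First, compound is pin-transferred into glyceraldehyde-3-phosphate coupling-enzyme reagent at 57.5 uM final and held 10 min at RT. Next, substrate, coupling system and AmpLite Red are added. After 20 min RT, fluorescence (525/598 nm) is read.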
# Active calls of the source: *; ? = inconclusive; . = no result shown; [ ] = remark or other dose. Unless noted, the call rests on the fitted dose curve; in most records, active means well fitted curve in the direction sought with a large enough effect; inconclusive means small, poorly fitted or top-dose-only effect, or another doubt; inactive means no such curve, though single readings can be large; an effect the other way counts as inactive or inconclusive. Unless noted, on the % scale 0 is the no-effect control and ±100 the full control effect.
SMILES,GAA inh,B2AR arrestin,GAA spleen mod,GAA glycogen mod,FBPA coupling cs
COc1ccccc1CNc1ncnc2ccc(-c3ccccc3C#N)cc12,.,.,9%,.,0
CC1(C)Cc2c(C#N)c(N)sc(=S)c2CS1,-3%,0%,-4%,-27%,-44*
Cc1cc(C(=O)N/N=C/c2ccc(O)c(O)c2O)c(C)n1-c1ccccc1,?,0%,3%,?,-33*
CC1(OC(=O)C2CCCC2)C(=O)C=C2C=C(c3ccsc3)N(CCN3CCOCC3)C=C2C1=O (configuration not stated),.,0%,-1%[17.4 µM],1%,-44*
Oc1ccc(-c2nc3ccccn3c2Nc2ccc3c(c2)OCCO3)cc1,.,.,.,13µM*,.
COC(=O)c1[nH]c2ccc(C)cc2c1NS(=O)(=O)c1ccc(F)c(C)c1,3%,0%,6%,18µM*,-16
Brc1ccc(-c2nc3ncccn3c2NC2CCCCC2)o1,-8%,-1%,5%,25µM*,0
Cc1ccc2nc(NCCN)c3ncc(C)n3c2c1,.,.,-2%,.,-6
CCC(C)n1c(NC(=O)c2ccccc2)c(C#N)c2nc3ccccc3nc21 (configuration not stated),?,0%,-12%,5%,-49*
Cc1cccc(OC(=O)CSc2nnc(-c3cccs3)o2)c1C,.,.,.,16%[76.3 µM],.
CC1(N)CCC(C(C)(C)N)CC1 (configuration not stated),.,.,-13%,.,.
Cc1ccc(C(=O)NCCn2c(N)c(C#N)c3nc4ccccc4nc32)cc1,.,0%,?,2%,-1
O=C(NCc1ccccn1)C1(C(F)(F)F)CC(CCCO)CCCO1 (configuration not stated),.,.,-6%,.,2
Nc1nc2c(nc(Br)n2C2O[C@H]3COP(=O)(O)O[C@@H]3C2O)c(=O)[nH]1 (some centres not stated),.,.,-1%,.,.
CC(=O)/C(=N/Nc1cccc(C)c1)N1CCOCC1,0%,0%,-2%,18µM*,2
O=c1oc2ccccc2c(Nc2ccc(O)cc2)c1[N+](=O)[O-],-7%,0%,-10%,3.5µM*,-4
O=[N+]([O-])c1ccc(Sc2cccc3cccnc23)c2cccnc12,?,0%,-16%,-8%,-34*
O=S(=O)([N-]c1nc2ccccc2nc1-[n+]1ccc(CCCc2ccccc2)cc1)c1cccs1,.,-1%,1%,-1%,2
COc1ccc2c(c1OC)C(=O)OC2CC(=O)c1ccc(O)c(O)c1 (configuration not stated),-5%,0%,-6%,14µM*,4
C=CCOC(=O)C(C(C)=O)C(NC(=O)OC)c1ccc(F)cc1 (configuration not stated),.,.,2%[17.4 µM],.,-1
CC1CCC2C(=O)N3C(CCC(C)[C@@H]3c3cccc(N4CCOCC4)c3)C(=O)N2C1c1cccc(Br)c1 (some centres not stated),.,.,-5%[17.4 µM],.,0
O=C(O)CCCn1cc(NC(=O)c2cc(F)c(F)cc2Cl)cn1,9%,0%,-4%,0%,-34*
O=C(c1ccc2c(c1)OCO2)[C@@H]1[C@@H]2C(=O)N(C3CCCCC3)C(=O)[C@@H]2C2c3ccccc3C=CN21 (some centres not stated),-8%,0%,-1%,17%,-36*
O=C(O)c1ccc(Cl)c(S(=O)(=O)Nc2ccc3cn[nH]c3c2)c1,1%,0%,1%,1%,-71*
Cc1cc(=O)[nH]c2ccc(S(=O)(=O)Nc3ccc(O)cc3)cc12,.,0%,.,7.1µM*,-2
SMILES,GAA inh,B2AR arrestin,GAA spleen mod,GAA glycogen mod,FBPA coupling cs
O=C(CCN1CCCCC1)Nc1ccc2c(c1)C(=O)c1ccc(NC(=O)CCN3CCCCC3)cc1C2=O,.,.,-4%,.,-1
COc1ccc2[nH]cc(CCNc3ncncc3-c3cccc(NS(C)(=O)=O)c3)c2c1,.,.,4%,.,2
COc1cccc([C@@H]2Oc3ccc(Br)cc3C(=O)[C@H]2OC(=O)NCCOc2ccccc2)c1,.,.,-3%,.,5
COc1ccc(C)cc1NC(=O)C1CCN(S(=O)(=O)c2ccccc2)CC1,.,0%,.,-15%[76.3 µM],.
CCOc1ccc(-c2nc3ccc(-c4nc5ccc(N6CCN(C)CC6)cc5[nH]4)cc3[nH]2)cc1,.,.,-5%,.,-2
CCOC(=O)/C(=N/Nc1ccccc1)c1csc(Nc2ccccc2)n1,-9%,-2%,-8%,?,-3
COC(=O)c1cnn(C(=O)c2ccccc2Br)c1N,-3%,0%,-9%,1%,-37*
CCn1c(SCC(=O)N/N=C/C=C/c2ccco2)nc2ccccc21,-12%,?,4%,-10%,-7
O=C1c2ccccc2C(=O)N1OCc1ccc(Cl)cc1,-11%,0%,0%,7%,3
COc1cc(/C=N/Nc2nc3ccccc3[nH]2)cc(OC)c1O,5%,0%,-5%,20µM*,1
COC(=O)c1ccccc1-n1cc2c(c1-c1cccc(C)c1)c(=O)n(C)c(=O)n2C,.,.,.,-1%[76.3 µM],.
CCn1ccc2cc(OC)ccc2c1=S,-12%,0%,-5%,3%,-83*
COc1ccc(C2CC(c3ccccc3)Oc3ccc(OC)cc32)cc1 (configuration not stated),.,.,2%,.,0
O=S1(=O)C2CC3C=CC2(CN1Cc1ccccc1)O3 (configuration not stated),.,.,-8%,.,1
C#C[C@]1(O)CC[C@H]2C3CCC4=Cc5oncc5CC4(C)C3CCC21C (some centres not stated),.,.,5%,.,.
CC(C)(C)c1cc[n+](/C(C(=S)NC2CC2)=C(/[O-])c2ccc(Cl)s2)cc1,-6%,0%,1%,3%,-44*
CC1(C)CC(=O)c2cc(C(=O)Nc3ccc(Br)cc3)c(=O)[nH]c2C1,.,.,.,-7%[76.3 µM],.
CCNc1ncc2nc(CCc3ccccc3)c(=O)n(C[C@H]3CCCO3)c2n1,.,.,0%,.,2
O=C(O)c1cc(N(Cc2ccccc2O)Cc2cc(O)ccc2O)ccc1O,.,.,5%,.,-1
CCN=c1scc(C)n1/N=C/c1cc(Br)c(O)c(Br)c1,-5%,0%,11%,14%,6
COc1cccc(OCCSc2nnc3sc4ccccc4n23)c1,?,0%,-1%,-25%,-42*
CC(=O)C(Sc1nccc(-c2cccs2)n1)C(C)=O,2%,0%,-2%,-18%,-51*
CCCCC(=O)N/N=C/c1ccc(Sc2cccc3cccnc23)o1,-5%,0%,-1%,-13%,-35*
